SMILES strings stand for the structures. Active and inactive are the calls of the source.

The first experiment can be described thus: E. coli growth modulation, two-sided OD650, primary screen, E. coli filamentation project, strain DRC41, 24 h (AID 1093).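 Also: MC1000 strain lacking acrAB efflux and sulA so SOS filamentation is blocked; test concentration not given here.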 Conditions: OD650, 24 h, higher = more signal, called active from +8 up or from −8 down.
Regarding `C[C@H]1COC(=O)[C@@H]2CCCN2C(=O)[C@@H](C)COC(=O)[C@H](Cc2ccccc2)NC1=O`, the z-score was 0.0412 (inactive).

Regarding `CCOC(=O)NN=C1C[C@@H](O)[C@@H](O)[C@@H]2[C@@H]3C(=O)N(c4cccc(Oc5ccccc5)c4)C(=O)[C@@H]3CC[C@H]12`, the z-score is -0.998 (inactive).

With `CCOC(=O)C1=NO[C@@]2(C=C(Br)C3(OCCCO3)[C@H]3O[C@H]32)C1`, the z-score is 0.292 (inactive).

On to `CO[C@@H]1COC(=O)[C@H](CCSC)NC(=O)CC=C[C@@H](C)COC(=O)CCC[C@H]1C`, for which the z-score is -0.0886 (inactive).

`CCOC(=O)[C@H](Cc1ccccc1)NC(=O)CCC1CC(OC(=O)NCc2cccc3ccccc23)CC2(CCCC(COC(=O)NCCC(C)C)O2)O1` (some centres not stated): the z-score is -0.444 (inactive).

On to `CC[C@@H](c1ccccc1)n1c(=O)n2n(c1=O)[C@H]1[C@H](O)[C@@H]3O[C@@H]3C(=O)[C@H]1CC2`, for which the z-score was 0.473 (inactive).

As for `CCc1cc2c(nc1CC)CCN(CCC(C)=NO[C@H](C)c1cn([C@H](CO)Cc3ccccc3)nn1)C2`, the z-score is -0.0004 (inactive).

Turning to `CCOC(=O)[C@H](CC(C)C)NC(=O)CCC1CC(OC(=O)NCc2ccc3c(c2)OCO3)CC2(CCCC(COC(=O)NCC(c3ccccc3)c3ccccc3)O2)O1` (some centres not stated), the z-score was 0.344 (inactive).

Take `CCOC(=O)CCN1C(=O)[C@H]2[C@H]3[C@H](O)[C@H](O)CC(=NOCC(C)C)[C@H]3CC[C@H]2C1=O`: the z-score is 0.251 (inactive).

Regarding `O=C1[C@H]2[C@H]3[C@H](O)[C@H](O)CC(=NOCc4ccccc4)[C@@H]3CC[C@H]2C(=O)N1C[C@@H]1CCCO1`, the z-score was 1.27 (inactive).

In the case of `CCOC(=O)[C@H](CC(C)C)NC(=O)CCC1CC(OC(=O)NCc2cccc3ccccc23)CC2(CCCC(COC(=O)NCC3CCCCC3)O2)O1` (some centres not stated), the z-score is -0.683 (inactive).

With `CC(C)=CCCC(C)=CCON=C1C[C@@H](O)[C@@H](O)[C@@H]2[C@@H]3C(=O)N(c4cccc(Oc5ccccc5)c4)C(=O)[C@@H]3CC[C@@H]12`, the z-score was 0.951 (inactive).

As for `O=C1[C@H]2[C@H]3[C@H](O)[C@H](O)CC(=NOC[C@@H](O)COCc4ccco4)[C@H]3CC[C@H]2C(=O)N1c1ccc(F)cc1F`, the z-score was -1.13 (inactive).

As to `COc1ccc(O[C@@H]2[C@H](O)CO[C@H]2C=Cc2ccccc2)cc1`, the z-score is 0.473 (inactive).

As for `COC(=O)[C@@H]1CC[C@H](C)[C@@H](c2ccc(C)cc2)N1C(=O)c1ccc(C=NO[C@@H]2O[C@H](COC(C)=O)[C@@H](OC(C)=O)[C@H](OC(C)=O)[C@H]2OC(C)=O)cc1`, the z-score was -1.3 (inactive).

As to `CO[C@H]1COC(=O)[C@H](C)NC(=O)[C@@H](C)COC(=O)[C@H]2CCCN2C(=O)CC=C[C@H]1C`, the z-score was 0.492 (inactive).

Regarding `CC(C)=CCCC(C)=CCON=C1C[C@@H](O)[C@@H](O)[C@@H]2[C@@H]3C(=O)N(c4ccc(F)cc4F)C(=O)[C@@H]3CC[C@H]12`, the z-score is -0.159 (inactive).

As for `COc1cc(O)c(C(=O)C=Cc2ccc3c(c2)OCO3)c(OC)c1`, the z-score is 0.75 (inactive).

As for `COc1ccc(O[C@H]2C=C[C@@H](c3ccccc3)O[C@@H]2CON=C2[C@H]3CCn4c(=O)n(-c5ccccc5)c(=O)n4[C@H]3[C@H](O)[C@@H]3O[C@H]23)cc1`, the z-score was -0.745 (inactive).

`COc1ccc(COC(=O)NN=C2C[C@@H](O)[C@@H](O)[C@@H]3[C@@H]4C(=O)N(Cc5ccccc5)C(=O)[C@@H]4CC[C@H]23)cc1`: the z-score is -0.289 (inactive).

For `CO[C@H]1COC(=O)[C@@H](C)COC(=O)[C@@H](OCc2ccccc2)C=C[C@@H]1C`, the z-score is 0.075 (inactive).

In the case of `COc1ccc(O[C@H]2C=C[C@@H](c3ccccc3)O[C@@H]2CON=C(C)CCN2CCc3nc(-c4ccccc4)c(-c4ccccc4)cc3C2)cc1`, the z-score is 0.669 (inactive).

As to `CCN1C(=O)[C@H]2[C@H]3[C@H](O)[C@H](O)CC(=O)[C@H]3CC[C@H]2C1=O`, the z-score is 0.759 (inactive).

`CCCNC(=O)OC[C@H]1O[C@H](CCON=C(C)C)C=C[C@@H]1Oc1ccc(OC)cc1`: the z-score was 0.964 (inactive).

On to `CCOC(=O)NN=C1C[C@@H](O)[C@@H](O)[C@@H]2[C@@H]3C(=O)N(c4ccc(F)cc4F)C(=O)[C@@H]3CC[C@@H]12`, for which the z-score was 0.783 (inactive).

As for `C[n+]1ccc(-c2ccc(CO)cc2)cc1`, the z-score is 0.917 (inactive).

Another experiment in a line: small-molecule microarray binders of probe aLefty2, primary screen, biochemical, biotinylated probe, 635/667 nm fluorescence (AID 1094).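 Also: score merges spot fluorescence near 667 nm with spot signal-to-noise ratio.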 As to conditions: higher = more signal.
Take `CO[C@H]1COC(=O)CC=C[C@H](C)[C@@H](OC)COC(=O)[C@@H](C)NC(=O)CC=C[C@@H]1C`: the composite z-score is -0.148.

Consider `CCOC(=O)[C@H](Cc1ccccc1)NC(=O)OC1CC(CCC2CC(CC)=NO2)OC2(CCCC(COC(=O)NCCC(C)C)O2)C1` (some centres not stated), for which the composite z-score is -0.147.

On to `CC(C)CON=C1C[C@@H](O)[C@@H](O)[C@@H]2[C@@H]3C(=O)N(c4ccc(F)cc4F)C(=O)[C@@H]3CC[C@H]12`, for which the composite z-score was -0.304.

Consider `CC(C)(C)N1C(=O)[C@H]2[C@H]3[C@H](O)[C@H](O)CC(=NO[C@@H]4O[C@H](CO)[C@@H](O)[C@H](O)[C@H]4O)[C@H]3CC[C@H]2C1=O`, for which the composite z-score was -0.0603.

Regarding `COC(=O)C=CCCc1coc(C=CCNC(=O)OC)n1`, the composite z-score turned out to be 0.17.

Take `Cc1ccc(S(=O)(=O)OC[C@H]2CN3[C@H](c4ccc(Br)cc4)[C@@H](C)CC[C@H]3C(=O)O2)cc1`: the composite z-score was -0.259.

The compound `CO[C@@H]1COC(=O)[C@@H](C)NC(=O)CC=C[C@@H](C)[C@H](NS(=O)(=O)c2ccc(C)cc2)COC(=O)[C@H](C)NC(=O)CC=C[C@H]1C` had a composite z-score of -0.319.

Regarding `COC(=O)[C@H](C)NC(=O)CCC1CC(OC(=O)NCc2ccc3c(c2)OCO3)CC2(CCCC(COC(=O)NCC3CCCCC3)O2)O1` (some centres not stated), the composite z-score was -0.0576.

For `C#CCCCON=C1C[C@@H](O)[C@@H](O)[C@@H]2[C@@H]3C(=O)N(C(C)(C)C)C(=O)[C@@H]3CC[C@H]12`, the composite z-score turned out to be 0.599.

`CCOC(=O)NN=C1C[C@@H](O)[C@@H](O)[C@@H]2[C@@H]3C(=O)N(C(C)(C)C)C(=O)[C@@H]3CC[C@H]12`: the composite z-score was -0.101.

For `C[C@H]1COC(=O)[C@@H]2CCCN2C(=O)[C@@H](C)COC(=O)[C@H](Cc2ccccc2)NC1=O`, the composite z-score is -0.141.

`CCOC(=O)NN=C1C[C@@H](O)[C@@H](O)[C@@H]2[C@@H]3C(=O)N(c4cccc(Oc5ccccc5)c4)C(=O)[C@@H]3CC[C@H]12` displayed a composite z-score of -0.175.

Compound `CCOC(=O)C1=NO[C@@]2(C=C(Br)C3(OCCCO3)[C@H]3O[C@H]32)C1` came in with a composite z-score of 0.105.

Regarding `CO[C@@H]1COC(=O)[C@H](CCSC)NC(=O)CC=C[C@@H](C)COC(=O)CCC[C@H]1C`, the composite z-score was -0.0225.

In turn, `CCOC(=O)[C@H](Cc1ccccc1)NC(=O)CCC1CC(OC(=O)NCc2cccc3ccccc23)CC2(CCCC(COC(=O)NCCC(C)C)O2)O1` (some centres not stated) displayed a composite z-score of 0.0062.

`CC[C@@H](c1ccccc1)n1c(=O)n2n(c1=O)[C@H]1[C@H](O)[C@@H]3O[C@@H]3C(=O)[C@H]1CC2`: the composite z-score came to 0.444.

On to `CCc1cc2c(nc1CC)CCN(CCC(C)=NO[C@H](C)c1cn([C@H](CO)Cc3ccccc3)nn1)C2`, for which the composite z-score amounted to 0.0336.

`CCOC(=O)[C@H](CC(C)C)NC(=O)CCC1CC(OC(=O)NCc2ccc3c(c2)OCO3)CC2(CCCC(COC(=O)NCC(c3ccccc3)c3ccccc3)O2)O1` (some centres not stated) showed a composite z-score of -0.145.

With `CCOC(=O)CCN1C(=O)[C@H]2[C@H]3[C@H](O)[C@H](O)CC(=NOCC(C)C)[C@H]3CC[C@H]2C1=O`, the composite z-score came out at 0.096.

Regarding `O=C1[C@H]2[C@H]3[C@H](O)[C@H](O)CC(=NOCc4ccccc4)[C@@H]3CC[C@H]2C(=O)N1C[C@@H]1CCCO1`, the composite z-score was -0.114.

As for `CCOC(=O)[C@H](CC(C)C)NC(=O)CCC1CC(OC(=O)NCc2cccc3ccccc23)CC2(CCCC(COC(=O)NCC3CCCCC3)O2)O1` (some centres not stated), the composite z-score was -0.0151.

Take `CC(C)=CCCC(C)=CCON=C1C[C@@H](O)[C@@H](O)[C@@H]2[C@@H]3C(=O)N(c4cccc(Oc5ccccc5)c4)C(=O)[C@@H]3CC[C@@H]12`: the composite z-score is -0.124.

As for `O=C1[C@H]2[C@H]3[C@H](O)[C@H](O)CC(=NOC[C@@H](O)COCc4ccco4)[C@H]3CC[C@H]2C(=O)N1c1ccc(F)cc1F`, the composite z-score is -0.469.

Take `COc1ccc(O[C@@H]2[C@H](O)CO[C@H]2C=Cc2ccccc2)cc1`: the composite z-score is -0.214.

In turn, `COC(=O)[C@@H]1CC[C@H](C)[C@@H](c2ccc(C)cc2)N1C(=O)c1ccc(C=NO[C@@H]2O[C@H](COC(C)=O)[C@@H](OC(C)=O)[C@H](OC(C)=O)[C@H]2OC(C)=O)cc1` yielded a composite z-score of -0.0873.

`CO[C@H]1COC(=O)[C@H](C)NC(=O)[C@@H](C)COC(=O)[C@H]2CCCN2C(=O)CC=C[C@H]1C` had a composite z-score of -0.138.

`CC(C)=CCCC(C)=CCON=C1C[C@@H](O)[C@@H](O)[C@@H]2[C@@H]3C(=O)N(c4ccc(F)cc4F)C(=O)[C@@H]3CC[C@H]12` gave a composite z-score of -0.0413.

`COc1cc(O)c(C(=O)C=Cc2ccc3c(c2)OCO3)c(OC)c1` registered a composite z-score of -0.127.

`COc1ccc(O[C@H]2C=C[C@@H](c3ccccc3)O[C@@H]2CON=C2[C@H]3CCn4c(=O)n(-c5ccccc5)c(=O)n4[C@H]3[C@H](O)[C@@H]3O[C@H]23)cc1`: the composite z-score is -0.206.

As for `COc1ccc(COC(=O)NN=C2C[C@@H](O)[C@@H](O)[C@@H]3[C@@H]4C(=O)N(Cc5ccccc5)C(=O)[C@@H]4CC[C@H]23)cc1`, the composite z-score was 0.287.

For `CO[C@H]1COC(=O)[C@@H](C)COC(=O)[C@@H](OCc2ccccc2)C=C[C@@H]1C`, the composite z-score is -0.357.

For `COc1ccc(O[C@H]2C=C[C@@H](c3ccccc3)O[C@@H]2CON=C(C)CCN2CCc3nc(-c4ccccc4)c(-c4ccccc4)cc3C2)cc1`, the composite z-score is -0.148.

For the compound `CCN1C(=O)[C@H]2[C@H]3[C@H](O)[C@H](O)CC(=O)[C@H]3CC[C@H]2C1=O`, the composite z-score is -0.228.

In turn, `CCCNC(=O)OC[C@H]1O[C@H](CCON=C(C)C)C=C[C@@H]1Oc1ccc(OC)cc1` returned a composite z-score of 0.0472.

The compound `CCOC(=O)NN=C1C[C@@H](O)[C@@H](O)[C@@H]2[C@@H]3C(=O)N(c4ccc(F)cc4F)C(=O)[C@@H]3CC[C@@H]12` came in with a composite z-score of -0.0347.

As for `C[n+]1ccc(-c2ccc(CO)cc2)cc1`, the composite z-score came to 0.149.

Values taken from PubChem BioAssay.
